FBPA Giardia inh: qHTS Assay for Inhibitors of Fructose-1,6-bisphosphate Aldolase from Giardia Lamblia; AID 2451, 2010; Potency, µM (doses to about 59.6 µM), hits mostly inhibitors; purified Giardia FBPA; actives 0.71% (n = 290,000); A8B2U2; further: nearly all actives have a fitted effect of over 55% in size
Target sequence (A8B2U2 whole entry, looked up): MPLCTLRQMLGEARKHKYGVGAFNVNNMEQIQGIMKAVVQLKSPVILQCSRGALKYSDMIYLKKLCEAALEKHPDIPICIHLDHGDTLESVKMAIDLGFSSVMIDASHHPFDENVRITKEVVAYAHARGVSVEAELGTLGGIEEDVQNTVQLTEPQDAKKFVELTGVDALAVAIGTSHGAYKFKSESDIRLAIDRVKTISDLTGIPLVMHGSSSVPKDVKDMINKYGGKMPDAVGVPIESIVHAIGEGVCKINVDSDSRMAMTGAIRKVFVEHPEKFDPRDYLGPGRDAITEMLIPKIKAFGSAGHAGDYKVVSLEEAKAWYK
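Giardia FBPA (40 nM reagent) was preincubated 10 min at RT with compound (up to 57.5 uM final), then substrate plus GAPDH/TPI/NAD/arsenate coupling system with diaphorase/resazurin was added; resorufin fluorescence (525/598 nm) was read after 20 min.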
Cycloheximide cs: Cycloheximide Counterscreen for Small Molecule Inhibitors of Shiga Toxin | cell reporter, cycloheximide protein synthesis inhibition counterscreen | max response, % | actives 12% (n = 300,000) | AID 2314, 2010; in the data active means max response mostly above about 13%, no sharp cut-off; inactive means mostly below about 14%; further: read at 38.3 µM for the half of the compounds with a filed dose
NS1 inh: qHTS Assay for Inhibitors of Influenza NS1 Protein Function. Potency, µM (titrated, usually from 46.1 µM). actives 0.4% (n = 270,000); calls by dose curve; further: actives are rising curves; nearly all actives have a fitted effect of over 50% in size
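Recovery from NS1-induced slow growth read by OD600 in budding yeast switched to galactose assay medium (pH 6.0, -URA) at 1:100 dilution. Compound 23 nl per well; the matching strain lacking NS1 serves as control.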
Shiga toxin inh: A qHTS for Small Molecule Inhibitors of Shiga Toxin | Vero cells, Shiga toxin protein synthesis inhibition reporter | inhibition, % at 38.7 µM | actives 9.2% (n = 290,000) | AID 2315, 2010; in the data active means inhibition mostly above about 28%, no sharp cut-off; inactive means mostly below about 43%
LmPK inhibitor: qHTS Assay for Inhibitors of Leishmania Mexicana Pyruvate Kinase (LmPK). Q27686. purified LmPK, Kinase-Glo ATP luminescence, 1 h. Potency, µM (series often up to 57.5 µM), most hits filed as inhibitors. actives 0.37% (n = 290,000)
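qHTS format; LmPK 0.1 nM; substrates PEP 0.5 mM and ADP 0.1 mM. One-hour room-temperature incubation, then coupled luciferase luminescence; 0.5 nM enzyme wells mark activation.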
Of the large screens only hits and unclear results are named; the others gave an inactive call. Compounds with a hit are over-represented: about 14% of the library has one in this group of screens. Unless noted, the call rests on the fitted dose curve; in most records, active means well fitted curve in the direction sought with a large enough effect; inconclusive means small, poorly fitted or top-dose-only effect, or another doubt; inactive means no such curve, though single readings can be large; an effect the other way counts as inactive or inconclusive.

Fc1cccc(Cl)c1Cn1nnc(-c2ccc3c(c2)OCO3)n1	Cycloheximide cs 62, Shiga toxin inh 146
Cn1c(=N)n(CC(=O)c2ccc(F)cc2)c2ccccc21	Cycloheximide cs 37, Shiga toxin inh 68
O=C(CNS(=O)(=O)c1cccs1)N1CCc2ccccc2C1	Cycloheximide cs 48, Shiga toxin inh 55
NS(=O)(=O)c1ccc(NC(=O)CSc2ccccc2)cc1	Cycloheximide cs 20 (no result: NS1 inh)
Cn1c(=O)n(/N=C/c2ccccc2)c2ccccc21	Shiga toxin inh 44.5
O=C(Cn1nnc(-c2cccs2)n1)N1CCOCC1	none (no result: NS1 inh)
COc1ccc2c(c1)nc(SCC(=O)c1cccs1)n2C	Cycloheximide cs 41
O=C(CCC1CCCCC1=O)c1ccccc1 (centres undefined)	none
O=C(COC(=O)c1cccs1)Nc1ccccc1	Cycloheximide cs 51, Shiga toxin inh 109
COc1ccc(NC(=O)c2csc3c2CCCC3)cc1	Cycloheximide cs 50.6, Shiga toxin inh 72.4
C=C(C)C(=O)/C=C/C=C/c1ccccc1	none (no result: Cycloheximide cs, NS1 inh, Shiga toxin inh, LmPK inhibitor)
Cc1ccc(C)c(NC(=O)c2cc(-c3cc(C)ccc3O)n[nH]2)c1	Cycloheximide cs 59, Shiga toxin inh 76
COc1ccc(-c2cn(Cc3cccc(OC)c3)nn2)cc1	Cycloheximide cs 29, Shiga toxin inh 82
COc1ccc(NCc2ccsc2)cc1	Cycloheximide cs 41, Shiga toxin inh 44
COc1ccc(CCNC(=O)CCc2nnc(Cc3ccc4c(c3)OCO4)o2)cc1	none (no result: FBPA Giardia inh)
O=C(c1ccc(Br)cc1)c1cn[nH]c1-c1ccccc1O	none
CC(=O)Nc1cccc(-n2nnc(SCC(=O)c3ccccc3)n2)c1	Cycloheximide cs 49.0, Shiga toxin inh 61.4
Cc1occc1-c1nnc(SCC(=O)c2ccc3c(c2)OCCO3)n1CC1CCCO1 (centres undefined)	Cycloheximide cs 23.3, Shiga toxin inh 40.0
CC(=O)Nc1ccc(S(=O)(=O)Nc2cccc(-c3nc4cc(C)ccc4o3)c2)cc1	none (no result: FBPA Giardia inh, Cycloheximide cs, Shiga toxin inh, LmPK inhibitor)
O=C(N/N=C1\CCCCc2ccccc21)c1ccccn1	FBPA Giardia inh inconclusive, Cycloheximide cs 44, Shiga toxin inh 90 (no result: NS1 inh)
CCOC(=O)N1CCC2(CC1)CC(=O)c1c(ccc3oc(C(=O)O)c(C)c13)O2	none
Cc1nn(CC(=O)Nc2ccccn2)c(=O)c2ccccc12	none
COc1cc(/C=N/O)cc(Cl)c1OC	none
Cc1cc(C(=O)NNC(=S)Nc2ccccc2)nn1C	Shiga toxin inh 61.2
CCc1c(C)[nH]n(-c2nc(-c3ccccc3)cs2)c1=O	none (no result: NS1 inh)
O=C1CC(c2ccc(O)c(O)c2)Oc2cc(O)cc(O)c21 (centres undefined)	none
CC(C)(C)Cc1nc(-c2ccccn2)no1	Cycloheximide cs 34, Shiga toxin inh 76
CCCn1nnc(NC(=O)c2ccc(OCC)c(Cl)c2)n1	Cycloheximide cs 20.3
CC1(C)CC(=O)C/C(=N\NC(=O)C2CC2c2ccccc2)C1 (centres undefined)	Shiga toxin inh 44 (no result: NS1 inh)
Cc1cc(C)c(S(=O)(=O)N2CCN(C(=O)CN3C(=O)NC4(CCCC4)C3=O)CC2)c(C)c1	none (no result: FBPA Giardia inh)
Cc1cc(C)nc(Nc2ccc(Br)cc2C(=O)O)n1	none
COc1ccc(C2=NOC(C(=O)NCc3cccnc3)C2)cc1 (centres undefined)	none
COC(=O)c1ccccc1NC(=O)CSc1nnc(-c2cccnc2)o1	Cycloheximide cs 21.2
Cc1c(C(=O)NCCCN2CCCC2=O)oc2ccccc12	Cycloheximide cs 27, Shiga toxin inh 72
CCOC(=O)c1ccc(CC(=O)c2ccc(O)c(O)c2O)o1	FBPA Giardia inh 11µM
CCCN(CC1CCCO1)C(=O)CCc1nnc(CCc2ccc(OC)cc2)o1 (centres undefined)	Cycloheximide cs 27 (no result: FBPA Giardia inh)
Cc1cccc(N2CCN(C(=O)c3cc4ccccc4oc3=O)CC2)c1C	Cycloheximide cs 20
FC(F)(F)c1ccnc(NCc2ccc(Cl)cc2)n1	none
Cc1ccc(OCCCCn2c(CO)nc3ccccc32)cc1	none (no result: NS1 inh)
CC(=O)Nc1ccc(S(=O)(=O)N(C#N)c2nc(C)cc(C)n2)cc1	FBPA Giardia inh inconclusive
CC(=O)c1c(N=CN(C)C)nc(C)nc1-c1ccccc1	none
CCOc1ccc(CCNC(=O)CS(=O)Cc2nc(-c3ccc(C)cc3)oc2C)cc1 (centres undefined)	none (no result: FBPA Giardia inh)
COc1ccc(-c2noc(-c3ccccc3F)n2)cc1	Cycloheximide cs 51, Shiga toxin inh 91
Fc1ccc(CSc2ccc(-c3ccco3)nn2)cc1	Cycloheximide cs 19, Shiga toxin inh 33
COc1ccccc1N(CC(=O)NCCSc1ccccn1)S(=O)(=O)c1ccccc1	none
CCOc1ccc(NC(=S)N2CCC(c3ccc(C)cc3)C2)cc1 (centres undefined)	none
O=C(COc1ccccc1C(=O)c1cnn(-c2ccccc2)c1)Nc1ccccc1	Cycloheximide cs 21
COc1cc(/C=N/NC(=O)Nc2ccccc2)ccc1OC(C)=O	Cycloheximide cs 39, Shiga toxin inh 53
COc1ccccc1C(=O)Nc1ccc2c(c1)CN(Cc1cnc(C)s1)CC2	Cycloheximide cs 11.5, Shiga toxin inh 29.0 (no result: FBPA Giardia inh)
CC(c1ccon1)N(C)C(=O)CCc1nnc(Cc2ccc(-c3ccccc3)cc2)o1 (centres undefined)	Cycloheximide cs 16
CN1CCN(c2ncc3nc(-c4ccc(F)cc4)c(=O)n(Cc4cccs4)c3n2)CC1	none (no result: Cycloheximide cs, NS1 inh, Shiga toxin inh, LmPK inhibitor)
CN(CCCN1CCOCC1)C(=O)c1cc(COc2cccc(C(F)(F)F)c2)on1	none (no result: FBPA Giardia inh)
CCc1ccc(S(=O)(=O)Nc2cc3c(cc2C)n(C)c(=O)n3C)cc1	none
CNC(=O)N(O)C1N(/N=C/c2ccccc2OC)C(=S)SC1(C)C (centres undefined)	FBPA Giardia inh inconclusive
O=C(COc1ccccc1Cl)NCc1ccco1	Cycloheximide cs 23
COc1ccc(C(=O)/C=C\c2ccc(NC(=O)c3cccs3)cc2)cc1	none
CCCCCCN(C(=O)CCCCCN1C(=O)NC(c2ccccc2-c2ccccc2)C(C(=O)OCc2ccccc2)=C1C)C(C(=O)NCCCC)c1ccc(OCC(=O)OC)c(C(=O)OC)c1 (centres undefined)	none (no result: Cycloheximide cs, NS1 inh, Shiga toxin inh, LmPK inhibitor)
C/C=C/c1ccc(OCC(=O)O)c(OC)c1	none
COc1cccc(C(C(=O)NC2CCCC2)N(C(=O)CNC(=O)c2ccco2)c2cccnc2)c1 (centres undefined)	none
CCn1c(C)nc2cc(C(=O)NNC(=S)Nc3ccccc3)ccc21	Cycloheximide cs 31.8, Shiga toxin inh 70.7
CCS(=O)(=O)N1CCN(c2ccccc2)CC1	none
CSc1ccccc1NC(=O)c1ccc(C)o1	Cycloheximide cs 20, NS1 inh inconclusive, Shiga toxin inh 51
O=C(c1ccccc1)[C@H](Nc1ccc2ccccc2c1)c1ccccc1	none (no result: FBPA Giardia inh, Cycloheximide cs, Shiga toxin inh, LmPK inhibitor)
